Results: publication PMC4336329 (PLoS ONE, 2015)
About 14,000 (4.5%) of roughly 310,000 compounds showed an effect of 50% or more. Effects have a minus sign here. Only a selection was taken, and strong results are over-represented in it overall.

biological target: human ether-à-go-go-related gene (hERG) potassium channel (human, UniProt Q12809); assay: primary screen, population patch clamp on CHO cells stably expressing hERG; higher = less effect of the substance
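Also: peak tail current of the secondary pulse compared with the same well before compound.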

Sequence of human ether-à-go-go-related gene (hERG) potassium channel (Q12809 whole entry, looked up): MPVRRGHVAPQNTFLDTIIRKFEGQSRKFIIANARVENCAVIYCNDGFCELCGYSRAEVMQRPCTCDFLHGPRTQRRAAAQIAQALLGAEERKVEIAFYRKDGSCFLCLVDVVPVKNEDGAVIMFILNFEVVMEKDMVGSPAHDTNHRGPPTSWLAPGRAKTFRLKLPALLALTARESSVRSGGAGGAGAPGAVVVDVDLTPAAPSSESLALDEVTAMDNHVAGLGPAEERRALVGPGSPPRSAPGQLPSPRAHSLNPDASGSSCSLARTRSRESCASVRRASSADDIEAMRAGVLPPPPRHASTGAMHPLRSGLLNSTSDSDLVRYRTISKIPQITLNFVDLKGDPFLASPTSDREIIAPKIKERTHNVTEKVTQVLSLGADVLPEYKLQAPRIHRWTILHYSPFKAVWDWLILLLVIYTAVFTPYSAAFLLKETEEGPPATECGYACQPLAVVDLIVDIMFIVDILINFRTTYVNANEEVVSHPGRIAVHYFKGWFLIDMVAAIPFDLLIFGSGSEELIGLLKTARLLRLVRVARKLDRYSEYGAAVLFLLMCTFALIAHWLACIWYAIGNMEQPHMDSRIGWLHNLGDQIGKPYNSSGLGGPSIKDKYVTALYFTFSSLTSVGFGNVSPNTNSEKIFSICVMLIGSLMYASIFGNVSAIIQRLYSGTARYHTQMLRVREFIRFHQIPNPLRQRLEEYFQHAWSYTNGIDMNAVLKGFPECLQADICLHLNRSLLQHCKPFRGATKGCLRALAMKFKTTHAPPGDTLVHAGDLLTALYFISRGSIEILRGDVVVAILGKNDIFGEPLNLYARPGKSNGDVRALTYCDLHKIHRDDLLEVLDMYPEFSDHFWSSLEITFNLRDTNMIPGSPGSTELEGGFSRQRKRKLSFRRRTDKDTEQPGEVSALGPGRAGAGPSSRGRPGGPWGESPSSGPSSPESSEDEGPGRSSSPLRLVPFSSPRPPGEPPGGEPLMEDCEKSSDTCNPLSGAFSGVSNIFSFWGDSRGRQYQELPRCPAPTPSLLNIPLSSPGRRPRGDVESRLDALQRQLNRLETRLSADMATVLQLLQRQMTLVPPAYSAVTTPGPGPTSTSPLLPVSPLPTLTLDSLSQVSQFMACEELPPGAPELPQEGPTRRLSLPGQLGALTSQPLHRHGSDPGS

Structure (SMILES)	hERG current change (%, negative = inhibition) at 10uM [%]
CCc1nc2cc(CC(=O)O)ccc2o1	8.35
O=C(CN(Cc1ccccc1F)C(=O)c1ccco1)NCc1ccc(F)cc1	-50.7
CN(c1ccccc1)c1nc(N)c([N+](=O)[O-])c(Nc2cccc(F)c2)n1	24
CCOC(=O)Cc1csc(NC(=O)c2cc(=O)c3ccccc3o2)n1	-12.3
CCCc1cc(=O)oc2cc(C)cc(OCC(=O)Nc3cccnc3)c12	-0.927
O=C1C2CCCCN2C(=O)N1CCCCN1CCN(c2cccc(Br)c2)CC1 (stereo not shown)	-61.4
COc1ccc2nc(C)cc(Nc3ccc(N4CCOCC4)cc3)c2c1.Cl	-60.9
CC(c1ccccc1)n1c(CCCO)nc2ccccc21 (stereo not shown)	-2.26
Cc1cc2cc(OCc3ccccc3)ccc2n1C	18
O=C(N/N=C/c1cn(-c2ccccc2)nc1-c1ccc(F)cc1)c1ccc(Br)o1	27.7
Cc1nc(N2CCC(C)CC2)c2oc3ccccc3c2n1	6.63
COC(=O)c1sccc1NC(=S)N1CCCCC1C (stereo not shown)	-25.6
Cc1ccc(N2CCN(CC(O)COc3cccc4ccccc34)CC2)cc1 (stereo not shown)	-25.1
NNC(=O)c1oc2nc(-c3ccco3)cc(-c3ccco3)c2c1N	-12.8
CCOC(=O)C1(CC2CCCCO2)CCN(S(=O)(=O)c2cc(C)cs2)CC1 (stereo not shown)	-59
CCOC(=O)c1ccoc1CSCc1ccc(C(=O)OC)o1	5.24
O=C(c1ccco1)N1CCN(C(c2coc3ccc(Cl)cc3c2=O)c2nnnn2C2CCCC2)CC1 (stereo not shown)	-55.6
CN(CC1COCCO1)C(=O)c1cc(COc2c(F)cccc2F)on1 (stereo not shown)	6.62
O=C(COc1ccc(Br)cc1CO)Nc1ccccc1	-10.4
COc1cc(CN2CCC(Cc3ccccc3)CC2)cc([N+](=O)[O-])c1O	0.943
Cc1nc2ccc(N)cc2c(=O)n1Cc1ccc(Cl)cc1	-11.4
CC(NC(=O)/C=C/c1ccco1)c1nc2ccccc2n1Cc1c(Cl)cccc1Cl (stereo not shown)	-11
Cc1ccsc1C1C(C#N)=C(N)OC2=C1C(=O)CC(C)(C)C2 (stereo not shown)	-6.69
Cc1ccccc1NS(=O)(=O)c1ccc(C(=O)NCC(c2ccco2)N2CCCCC2)cc1 (stereo not shown)	5.89
COc1ccc(Nc2nnc(Cc3ccncc3)c3ccccc23)c(OC)c1	-72.7
O=C(c1ccc(Cl)cc1)C1CCN(C(=O)c2ccc(F)cc2)CC1	-34.7
NC(=O)CC(NC(=O)c1cccc(Br)c1)c1ccc(NC2CCN(Cc3ccccc3)CC2)c([N+](=O)[O-])c1 (stereo not shown)	6.8
CC(C)C(NC(=O)CCNC(=O)c1ccccc1Cl)c1nc2ccccc2[nH]1 (stereo not shown)	-9.36

Structure (SMILES)	hERG current change (%, negative = inhibition) at 10uM [%]
CCC(CC)C(=O)Nc1nnc(S(=O)(=O)N2CCCCCC2)s1	1.54
O=C(OCn1ncc(Br)c(Br)c1=O)c1c(F)cccc1F	14.9
Cc1ccc(CN2CCN(C(=O)CCc3ccccc3)CC2)cc1	-19.1
Cc1cc(S(=O)(=O)Nc2cccc(Cl)c2)c(C)s1	8.15
Cc1ccc(S(=O)(=O)N(CC(O)CN2CCCC2)c2ccccc2)cc1 (stereo not shown)	-62.2
Cc1cccc(-c2onc3ccc(C(=O)/C=C/N(C)C)cc23)c1	-42
CC1(C)CC(=O)C(C=NCCN2CCN(C(=O)c3ccc(Br)cc3)CC2)=C(O)C1	-48.2
O=C(c1cc(Cl)cc(Cl)c1)N1CCC(=O)N(C(COCc2ccccc2)Cc2ccccc2)CC1 (stereo not shown)	-10
O=S(=O)(Nc1cccc(-c2cn3cccnc3n2)c1)c1ccc(Cl)cc1	16.4
CCOC(=O)c1cccc(NC(=O)c2cc3ccccc3o2)c1	1.39
CCOC(=O)N1CCN(/C=C(\C#N)c2nc3ccccc3s2)CC1	-58.5
O=C(C1CCN(S(=O)(=O)c2ccc(-n3cnnn3)cc2)CC1)N1CCCCC1	-30.1
Cc1ccc(-c2nnn(CC(=O)N(c3ccccc3F)C(CC(C)C)C(=O)NCC3CCCO3)n2)cc1 (stereo not shown)	-13
O=C(CSc1ccc2nnc(-c3ccccn3)n2n1)Nc1ccc2c(c1)OCCO2	-40.6
CCC1=Nc2cc(C(=O)NCCN3CCOCC3)ccc2Sc2ccccc21	-15.3
COc1ccc(-c2oc3ncnc(NCCCN4CCOCC4)c3c2-c2ccc(OC)cc2)cc1	2.49
CSc1ccc(CN2CCC(Oc3ccc(C(=O)N4CCCC4)cc3)CC2)cc1	-71.1
COc1ccc(OC2C(=O)N(Cc3ccc4c(c3)OCO4)C2c2sccc2C)cc1 (stereo not shown)	-5.31
COCC1CCN(Cc2nc(-c3ccc4c(c3)OCO4)no2)C1 (stereo not shown)	-17.1
Cc1sc2nc(CN3CCOCC3)nc(NS(=O)(=O)c3ccccc3)c2c1C	9.1
COc1ccc(N2CCN(C(=O)CCN3C(=O)C4C5C=CC(C5)C4C3=O)CC2)cc1 (stereo not shown)	-0.214
COc1ccc(N2CCN(C(=O)C(OC(C)=O)c3ccccc3)CC2)cc1 (stereo not shown)	-0.89
O=C(COc1ncnc2c(Cl)cc(Cl)cc12)NCCC1=CCCCC1	12.4
C=CCNC(=O)C(C)Sc1ccc(Cl)cc1 (stereo not shown)	0.00948
COC(=O)c1ccc(OCC(O)CN(CC(C)C)CC(C)C)cc1 (stereo not shown)	-4.37
OC(COCc1ccc(Cl)cc1)CN1CCN(CC(O)COCc2ccc(Cl)cc2)CC1 (stereo not shown)	-75.2
O=C(NCCCN1CCOCC1)c1cc(-c2ccc(Br)cc2)nc2ccccc12	-39.7
